Reference: the supplement of paper PMC8975748
Structures can show the parent of a compound that is named as a salt.

Each molecule was assayed on Saccharomyces cerevisiae BY4741 SeMeCo community (assay: z-score of subpopulation abundance vs DMSO median, subpopulation auxotrophic for L; higher = larger share of this subpopulation than in DMSO controls). Settings: 10 µM; 24 h; SM minimal medium; subpopulation (auxotrophy): L.
Description: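 Fluorescent four-plasmid SeMeCo (self-establishing metabolically cooperating S. cerevisiae BY4741 community; plasmids pH-mRuby2, pL-mWasabi, pU-eCFP, pM-TagRFP657) was grown 24 h in minimal SM medium with each Selleck FDA-approved drug at 10 µM in 384-well plates. Cells were fixed and imaged by high-content confocal microscopy. For each auxotrophic subpopulation (and the prototroph), a z-score gives the deviation from the DMSO vehicle-control population median.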

Structure (SMILES) | z-score of subpopulation abundance
CN1c2ccccc2C(NCCCCCCC(=O)O)c2ccc(Cl)cc2S1(=O)=O (centres undefined) [Tianeptine sodium] | -0.37
CN(C)C(=O)Oc1ccc[n+](C)c1 [Pyridostigmine Bromide] | 0.3
CCCN1C[C@H](CSC)C[C@@H]2c3cccc4[nH]cc(c34)C[C@H]21 [Pergolide Mesylate] | 0.12
C[N+]12CCC(CC1)C(OC(=O)C(O)(c1ccccc1)c1ccccc1)C2 (centres undefined) [Clidinium Bromide] | 0.14
CC(C)N(CCC(C(N)=O)(c1ccccc1)c1ccccn1)C(C)C (centres undefined) [Disopyramide] | 2.35
CNC1CC(N)C(O)C(OC2OC(CO)C(O)C3OC4(OC(C(N)CO)C(O)C(O)C4O)OC23)C1O (centres undefined) [Hygromycin B] | 0.12
O=C(O[C@H]1C[N+]2(CCCOc3ccccc3)CCC1CC2)C(O)(c1cccs1)c1cccs1 [Aclidinium Bromide] | -1.04
CC(NC(C)(C)C)C(=O)c1cccc(Cl)c1 (centres undefined) [Amfebutamone (Bupropion) HCl] | 0.13
Cc1cc(C(C#N)c2ccc(Cl)cc2)c(Cl)cc1NC(=O)c1cc(I)cc(I)c1O (centres undefined) [Closantel] | 1.28
O=c1[nH]c2ccccc2n1CCCN1CCC(n2c(=O)[nH]c3cc(Cl)ccc32)CC1 [Domperidone] | 0.55
CC(C)=CCOc1c2occc2cc2ccc(=O)oc12 [Imperatorin] | 1.37
NC(=O)CN1CCCC1=O [Piracetam] | 1.45
C[C@@H]1CC[C@H]2[C@@H](C)C(=O)O[C@@H]3O[C@@]4(C)CC[C@@H]1[C@]32OO4 [Artemisinin] | -0.11
N#Cc1nn(-c2c(Cl)cc(C(F)(F)F)cc2Cl)c(N)c1[S+]([O-])C(F)(F)F (centres undefined) [Fipronil] | -0.6
CCCCCCCCCCCCCCCC[n+]1ccccc1 [Cetylpyridinium Chloride] | -2.16
C=C[C@H]1CN2CC[C@H]1C[C@H]2[C@H](O)c1ccnc2ccccc12 [Cinchonidine] | 0.13
CC[C@H]1CN2CC[C@]3(C(=O)Nc4ccccc43)[C@@H]2C[C@@H]1/C(=C\OC)C(=O)OC [Rhynchophylline] | -0.82

Structure (SMILES) | z-score of subpopulation abundance
CN1[C@@H]2CC[C@H]1C[C@@H](OC(=O)[C@H](CO)c1ccccc1)C2 [Hyoscyamine] | 0.64
CN1[C@@H]2CC[C@H]1C[C@@H](OC(=O)C(CO)c1ccccc1)C2 (some centres undefined) [Atropine sulfate monohydrate] | -0.2
CC[N+](C)(CC)CCOC(=O)C(O)(c1ccccc1)c1ccccc1 [Methylbenactyzine Bromide] | -0.83
CN(C)[C@@H]1C(=O)C(C(N)=O)=C(O)[C@@]2(O)C(=O)C3=C(O)c4c(O)cccc4[C@@](C)(O)[C@H]3C[C@@H]12 [Tetracycline HCl] | -0.47
CCC1=C[C@H]2CN3CCc4c([nH]c5ccccc45)[C@](C(=O)OC)(C2)[C@H]13 [Catharanthine] | -0.77
CN(C)[C@@H]1C(=O)C(C(N)=O)=C(O)[C@@]2(O)C(=O)C3=C(O)c4c(O)cccc4[C@@](C)(O)[C@H]3[C@H](O)[C@@H]12 [Oxytetracycline Dihydrate] | -0.76
Nc1ccncc1 [4-Aminopyridine] | 0.44
C[CH2][Hg][S]c1ccccc1C(=O)[O-].[Na+] [Thimerosal] | -2.54
C[C@@H]1O[C@@H](O[C@H]2C[C@@H](O)[C@]3(CO)[C@H]4[C@H](O)C[C@]5(C)[C@@H](C6=CC(=O)OC6)CC[C@]5(O)[C@@H]4CC[C@]3(O)C2)[C@H](O)[C@H](O)[C@H]1O [Ouabain] | -0.43
CN1C(=O)COc2c(C(=O)NC3CN4CCC3CC4)cc(Cl)cc21 (centres undefined) [Azasetron HCl] | 0.07
CC(C)(O)C(Cl)(Cl)Cl [Chlorobutanol] | 0.36
O=C(O[C@H]1C[C@H]2CC[C@@H](C1)[N+]21CCCC1)C(O)(c1ccccc1)c1ccccc1 [Trospium chloride] | -0.17
CCOC(=O)Nc1ccc(NCc2ccc(F)cc2)cc1N [Retigabine 2HCl] | -0.41
CCOC(=O)Nc1ccc(NCc2ccc(F)cc2)cc1N [Retigabine] | -0.58
NCCc1c[nH]c2ccc(O)cc12 [Serotonin HCl] | -1.08
COC(=O)C1=CCCN(C)C1 [Arecoline HBr] | 0.3
CN1[C@@H]2C[C@@H](OC(=O)[C@H](CO)c3ccccc3)C[C@H]1[C@@H]1O[C@@H]12 [Scopolamine HBr trihydrate] | -0.39
